Columns and labels:
[1] = test system: Epidermal growth factor receptor (Homo sapiens), P00533 [T790M]; details: at 1 µM
[2] = test system: Epidermal growth factor receptor (Homo sapiens), P00533 [L858R,T790M]; details: at 0.1 µM
[3] = test system: Epidermal growth factor receptor (Homo sapiens), P00533 [L858R,T790M]; details: at 1 µM
[4] = target: Ephrin type-A receptor 2 (Homo sapiens) (UniProt P29317); details: at 0.1 µM
[5] = target: Ephrin type-A receptor 2 (Homo sapiens) (UniProt P29317); details: at 1 µM
[6] = target: T1, Ephrin type-A receptor 3 (Homo sapiens) (UniProt P29320); details: at 0.1 µM
T1 sequence (whole entry): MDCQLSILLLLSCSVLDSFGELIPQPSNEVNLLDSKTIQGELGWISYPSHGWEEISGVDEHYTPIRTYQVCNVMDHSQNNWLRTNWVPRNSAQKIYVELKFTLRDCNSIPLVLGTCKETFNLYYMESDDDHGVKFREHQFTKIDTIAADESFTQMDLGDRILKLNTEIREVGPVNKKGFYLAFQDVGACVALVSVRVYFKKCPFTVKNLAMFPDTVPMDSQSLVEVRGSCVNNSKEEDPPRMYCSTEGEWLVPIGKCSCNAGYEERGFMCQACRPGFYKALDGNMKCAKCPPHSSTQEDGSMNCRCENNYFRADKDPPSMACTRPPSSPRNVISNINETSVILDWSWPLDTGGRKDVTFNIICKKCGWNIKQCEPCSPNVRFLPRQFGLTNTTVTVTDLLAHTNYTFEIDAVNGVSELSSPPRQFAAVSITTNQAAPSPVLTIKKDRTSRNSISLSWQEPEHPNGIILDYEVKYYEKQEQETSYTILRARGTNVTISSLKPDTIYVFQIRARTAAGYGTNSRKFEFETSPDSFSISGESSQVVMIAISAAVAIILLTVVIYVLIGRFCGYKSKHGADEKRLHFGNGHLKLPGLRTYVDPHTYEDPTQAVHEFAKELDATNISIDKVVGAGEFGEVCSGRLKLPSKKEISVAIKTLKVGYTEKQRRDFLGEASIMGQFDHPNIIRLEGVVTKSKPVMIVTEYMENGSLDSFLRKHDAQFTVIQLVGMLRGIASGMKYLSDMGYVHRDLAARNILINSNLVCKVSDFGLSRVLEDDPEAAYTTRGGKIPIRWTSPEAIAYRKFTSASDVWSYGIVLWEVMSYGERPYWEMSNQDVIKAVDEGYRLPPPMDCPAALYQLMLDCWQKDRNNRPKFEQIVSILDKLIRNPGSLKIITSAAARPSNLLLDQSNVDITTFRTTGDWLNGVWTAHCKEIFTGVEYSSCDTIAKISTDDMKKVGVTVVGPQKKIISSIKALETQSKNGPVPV

[7] = target: T1, Ephrin type-A receptor 3 (Homo sapiens); details: at 1 µM
[8] = target: Ephrin type-A receptor 4 (Homo sapiens) (UniProt P54764); details: at 0.1 µM
Ephrin type-A receptor 4 (Homo sapiens), sequence (P54764 whole entry): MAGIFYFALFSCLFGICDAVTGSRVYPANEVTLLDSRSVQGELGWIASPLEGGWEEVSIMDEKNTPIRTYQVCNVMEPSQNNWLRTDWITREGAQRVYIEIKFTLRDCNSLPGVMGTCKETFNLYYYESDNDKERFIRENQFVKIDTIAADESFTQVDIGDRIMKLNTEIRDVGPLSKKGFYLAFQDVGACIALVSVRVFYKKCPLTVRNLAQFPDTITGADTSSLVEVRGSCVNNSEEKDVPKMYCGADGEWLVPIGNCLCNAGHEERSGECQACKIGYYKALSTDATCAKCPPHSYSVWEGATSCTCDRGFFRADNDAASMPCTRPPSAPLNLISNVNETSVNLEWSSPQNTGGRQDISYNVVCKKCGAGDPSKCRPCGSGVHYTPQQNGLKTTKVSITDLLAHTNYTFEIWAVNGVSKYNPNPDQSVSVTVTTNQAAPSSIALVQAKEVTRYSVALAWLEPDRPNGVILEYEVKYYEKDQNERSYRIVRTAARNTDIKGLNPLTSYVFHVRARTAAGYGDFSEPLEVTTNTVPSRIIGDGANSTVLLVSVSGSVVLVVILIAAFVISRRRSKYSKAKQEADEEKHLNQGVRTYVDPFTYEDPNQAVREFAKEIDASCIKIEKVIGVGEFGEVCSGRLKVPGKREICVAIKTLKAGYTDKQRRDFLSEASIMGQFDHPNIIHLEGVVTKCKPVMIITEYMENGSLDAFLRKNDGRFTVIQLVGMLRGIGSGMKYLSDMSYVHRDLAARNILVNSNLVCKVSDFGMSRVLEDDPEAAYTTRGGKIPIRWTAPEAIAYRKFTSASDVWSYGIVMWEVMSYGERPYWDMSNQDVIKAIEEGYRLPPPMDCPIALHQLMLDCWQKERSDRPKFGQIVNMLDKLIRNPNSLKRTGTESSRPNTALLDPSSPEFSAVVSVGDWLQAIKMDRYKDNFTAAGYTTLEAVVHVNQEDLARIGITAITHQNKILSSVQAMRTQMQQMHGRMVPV

[9] = target: Ephrin type-A receptor 4 (Homo sapiens) (UniProt P54764); details: at 1 µM
[10] = target: T2, Ephrin type-B receptor 2 (Homo sapiens) (UniProt P29323); details: at 0.1 µM
T2 sequence (whole entry): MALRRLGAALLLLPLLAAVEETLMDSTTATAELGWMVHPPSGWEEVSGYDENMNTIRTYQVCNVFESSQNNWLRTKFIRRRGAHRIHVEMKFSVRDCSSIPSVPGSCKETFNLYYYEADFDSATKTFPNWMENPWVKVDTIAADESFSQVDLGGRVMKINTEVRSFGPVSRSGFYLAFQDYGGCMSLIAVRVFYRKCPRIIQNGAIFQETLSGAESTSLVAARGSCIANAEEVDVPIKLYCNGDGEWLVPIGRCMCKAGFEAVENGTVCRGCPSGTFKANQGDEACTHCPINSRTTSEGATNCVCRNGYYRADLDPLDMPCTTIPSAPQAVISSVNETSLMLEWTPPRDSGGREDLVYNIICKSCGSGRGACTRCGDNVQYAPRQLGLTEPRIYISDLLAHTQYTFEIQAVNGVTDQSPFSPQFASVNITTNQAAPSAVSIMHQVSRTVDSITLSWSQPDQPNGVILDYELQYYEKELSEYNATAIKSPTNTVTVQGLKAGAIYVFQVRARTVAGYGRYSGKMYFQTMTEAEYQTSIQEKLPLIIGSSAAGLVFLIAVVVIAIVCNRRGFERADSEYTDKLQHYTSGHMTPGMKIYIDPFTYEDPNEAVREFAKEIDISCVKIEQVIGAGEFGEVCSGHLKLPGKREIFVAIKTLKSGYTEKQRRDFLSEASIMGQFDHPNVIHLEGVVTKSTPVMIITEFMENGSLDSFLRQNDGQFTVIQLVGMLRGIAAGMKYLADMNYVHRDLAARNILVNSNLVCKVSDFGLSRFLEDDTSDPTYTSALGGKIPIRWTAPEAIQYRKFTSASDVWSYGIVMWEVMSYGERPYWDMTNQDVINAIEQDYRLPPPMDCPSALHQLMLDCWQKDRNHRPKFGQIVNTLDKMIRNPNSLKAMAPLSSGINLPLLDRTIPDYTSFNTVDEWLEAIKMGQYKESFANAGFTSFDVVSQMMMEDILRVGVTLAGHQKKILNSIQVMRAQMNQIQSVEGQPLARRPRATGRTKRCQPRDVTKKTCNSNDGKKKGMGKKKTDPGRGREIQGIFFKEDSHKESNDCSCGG

[11] = target: T2, Ephrin type-B receptor 2 (Homo sapiens); details: at 1 µM
[12] = target: T3, Ephrin type-B receptor 3 (Homo sapiens) (UniProt P54753); details: at 0.1 µM
T3 sequence (whole entry): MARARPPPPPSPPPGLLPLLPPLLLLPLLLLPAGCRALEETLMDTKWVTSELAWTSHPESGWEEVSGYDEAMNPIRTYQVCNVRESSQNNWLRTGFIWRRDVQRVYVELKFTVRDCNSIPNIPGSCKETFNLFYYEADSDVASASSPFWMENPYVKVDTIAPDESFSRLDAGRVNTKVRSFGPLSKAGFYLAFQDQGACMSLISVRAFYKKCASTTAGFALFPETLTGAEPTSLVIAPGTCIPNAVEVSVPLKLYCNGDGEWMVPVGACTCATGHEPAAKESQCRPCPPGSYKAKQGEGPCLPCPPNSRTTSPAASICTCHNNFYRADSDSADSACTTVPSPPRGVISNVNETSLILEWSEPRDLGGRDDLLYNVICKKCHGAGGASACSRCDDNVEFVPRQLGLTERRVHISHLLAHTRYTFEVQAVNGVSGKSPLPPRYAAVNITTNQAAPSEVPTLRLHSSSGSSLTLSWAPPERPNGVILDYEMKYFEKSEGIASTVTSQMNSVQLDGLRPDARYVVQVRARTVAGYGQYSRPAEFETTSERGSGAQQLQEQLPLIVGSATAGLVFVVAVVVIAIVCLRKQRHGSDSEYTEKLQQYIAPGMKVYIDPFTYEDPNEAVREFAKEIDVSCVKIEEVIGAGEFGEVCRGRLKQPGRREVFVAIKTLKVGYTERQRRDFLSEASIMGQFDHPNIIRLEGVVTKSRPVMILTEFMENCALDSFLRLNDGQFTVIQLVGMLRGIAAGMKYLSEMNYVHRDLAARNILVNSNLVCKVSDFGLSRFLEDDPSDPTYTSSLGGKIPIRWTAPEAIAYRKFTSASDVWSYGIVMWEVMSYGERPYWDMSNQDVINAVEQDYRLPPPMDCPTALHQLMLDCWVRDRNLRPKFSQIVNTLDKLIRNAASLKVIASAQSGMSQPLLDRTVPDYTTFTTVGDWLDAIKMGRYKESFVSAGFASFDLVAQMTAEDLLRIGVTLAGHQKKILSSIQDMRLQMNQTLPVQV

[13] = target: T3, Ephrin type-B receptor 3 (Homo sapiens); details: at 1 µM
[14] = target: T4, Ephrin type-B receptor 4 (Homo sapiens) (UniProt P54760); details: at 0.1 µM
T4 sequence (whole entry): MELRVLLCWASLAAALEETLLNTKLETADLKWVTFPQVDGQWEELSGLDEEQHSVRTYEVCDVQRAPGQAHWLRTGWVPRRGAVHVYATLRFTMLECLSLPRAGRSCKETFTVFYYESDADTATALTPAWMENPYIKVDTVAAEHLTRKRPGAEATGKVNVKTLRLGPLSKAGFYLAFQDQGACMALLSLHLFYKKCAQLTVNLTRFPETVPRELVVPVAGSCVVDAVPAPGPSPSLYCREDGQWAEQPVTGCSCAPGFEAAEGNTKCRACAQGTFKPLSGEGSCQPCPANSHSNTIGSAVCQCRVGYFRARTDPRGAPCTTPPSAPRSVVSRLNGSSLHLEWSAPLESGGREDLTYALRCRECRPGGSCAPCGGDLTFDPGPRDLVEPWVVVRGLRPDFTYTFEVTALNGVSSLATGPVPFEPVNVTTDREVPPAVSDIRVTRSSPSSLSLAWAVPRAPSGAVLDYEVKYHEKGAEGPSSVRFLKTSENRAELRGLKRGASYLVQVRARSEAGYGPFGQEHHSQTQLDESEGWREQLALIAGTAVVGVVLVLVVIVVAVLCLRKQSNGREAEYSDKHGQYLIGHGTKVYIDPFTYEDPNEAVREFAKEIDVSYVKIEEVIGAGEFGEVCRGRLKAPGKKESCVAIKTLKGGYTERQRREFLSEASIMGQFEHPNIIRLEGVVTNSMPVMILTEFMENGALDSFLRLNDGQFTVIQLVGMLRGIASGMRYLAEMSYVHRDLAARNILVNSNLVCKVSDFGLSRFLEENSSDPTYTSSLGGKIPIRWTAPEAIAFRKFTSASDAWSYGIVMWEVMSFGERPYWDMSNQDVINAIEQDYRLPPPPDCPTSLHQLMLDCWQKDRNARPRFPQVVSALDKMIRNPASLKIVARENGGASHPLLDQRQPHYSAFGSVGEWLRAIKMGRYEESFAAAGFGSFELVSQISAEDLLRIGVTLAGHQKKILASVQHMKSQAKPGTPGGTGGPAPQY

[15] = target: T4, Ephrin type-B receptor 4 (Homo sapiens); details: at 1 µM
[16] = target: Receptor tyrosine-protein kinase erbB-2 (Homo sapiens) (UniProt P04626); details: at 0.1 µM
Receptor tyrosine-protein kinase erbB-2 (Homo sapiens), sequence (P04626 whole entry): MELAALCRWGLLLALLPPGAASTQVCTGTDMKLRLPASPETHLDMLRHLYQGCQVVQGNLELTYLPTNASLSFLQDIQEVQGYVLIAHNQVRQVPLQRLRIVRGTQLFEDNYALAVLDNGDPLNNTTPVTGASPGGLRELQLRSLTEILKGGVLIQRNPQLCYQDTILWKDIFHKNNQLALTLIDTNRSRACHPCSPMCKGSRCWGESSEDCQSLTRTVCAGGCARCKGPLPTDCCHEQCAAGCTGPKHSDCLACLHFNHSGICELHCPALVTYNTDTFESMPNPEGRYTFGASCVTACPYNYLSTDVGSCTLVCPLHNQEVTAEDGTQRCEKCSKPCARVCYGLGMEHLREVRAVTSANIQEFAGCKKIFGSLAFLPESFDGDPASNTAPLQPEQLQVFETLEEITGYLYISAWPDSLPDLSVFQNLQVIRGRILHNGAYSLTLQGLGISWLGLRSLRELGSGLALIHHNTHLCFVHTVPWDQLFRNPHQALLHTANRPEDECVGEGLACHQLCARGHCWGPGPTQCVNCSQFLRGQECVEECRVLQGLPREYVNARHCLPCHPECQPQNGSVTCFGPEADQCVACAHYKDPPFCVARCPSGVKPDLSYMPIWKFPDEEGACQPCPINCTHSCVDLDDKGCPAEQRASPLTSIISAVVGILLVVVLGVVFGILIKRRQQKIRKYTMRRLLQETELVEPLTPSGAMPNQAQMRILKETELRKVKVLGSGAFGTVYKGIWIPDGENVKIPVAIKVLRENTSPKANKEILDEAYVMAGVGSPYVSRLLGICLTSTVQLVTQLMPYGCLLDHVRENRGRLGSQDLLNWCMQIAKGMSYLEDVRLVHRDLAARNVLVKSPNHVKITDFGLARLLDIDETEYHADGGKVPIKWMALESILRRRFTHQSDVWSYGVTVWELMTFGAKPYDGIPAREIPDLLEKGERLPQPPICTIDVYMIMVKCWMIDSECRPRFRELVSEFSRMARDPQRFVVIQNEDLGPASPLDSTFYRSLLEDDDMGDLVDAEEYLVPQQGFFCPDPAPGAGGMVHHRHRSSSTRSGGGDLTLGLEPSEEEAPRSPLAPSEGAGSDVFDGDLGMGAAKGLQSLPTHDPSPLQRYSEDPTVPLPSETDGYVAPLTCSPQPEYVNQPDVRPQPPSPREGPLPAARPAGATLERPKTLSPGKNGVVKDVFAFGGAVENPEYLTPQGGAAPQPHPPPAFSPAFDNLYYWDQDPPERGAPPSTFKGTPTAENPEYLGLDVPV

[17] = target: Receptor tyrosine-protein kinase erbB-2 (Homo sapiens) (UniProt P04626); details: at 1 µM
[18] = target: Receptor tyrosine-protein kinase erbB-4 (Homo sapiens) (UniProt Q15303); details: at 0.1 µM
[19] = target: Receptor tyrosine-protein kinase erbB-4 (Homo sapiens) (UniProt Q15303); details: at 1 µM
[20] = target: Tyrosine-protein kinase Fer (Homo sapiens) (UniProt P16591); details: at 0.1 µM;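 note: reported figures are averaged percent inhibition of FER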
Tyrosine-protein kinase Fer (Homo sapiens), sequence (P16591 whole entry, looked up): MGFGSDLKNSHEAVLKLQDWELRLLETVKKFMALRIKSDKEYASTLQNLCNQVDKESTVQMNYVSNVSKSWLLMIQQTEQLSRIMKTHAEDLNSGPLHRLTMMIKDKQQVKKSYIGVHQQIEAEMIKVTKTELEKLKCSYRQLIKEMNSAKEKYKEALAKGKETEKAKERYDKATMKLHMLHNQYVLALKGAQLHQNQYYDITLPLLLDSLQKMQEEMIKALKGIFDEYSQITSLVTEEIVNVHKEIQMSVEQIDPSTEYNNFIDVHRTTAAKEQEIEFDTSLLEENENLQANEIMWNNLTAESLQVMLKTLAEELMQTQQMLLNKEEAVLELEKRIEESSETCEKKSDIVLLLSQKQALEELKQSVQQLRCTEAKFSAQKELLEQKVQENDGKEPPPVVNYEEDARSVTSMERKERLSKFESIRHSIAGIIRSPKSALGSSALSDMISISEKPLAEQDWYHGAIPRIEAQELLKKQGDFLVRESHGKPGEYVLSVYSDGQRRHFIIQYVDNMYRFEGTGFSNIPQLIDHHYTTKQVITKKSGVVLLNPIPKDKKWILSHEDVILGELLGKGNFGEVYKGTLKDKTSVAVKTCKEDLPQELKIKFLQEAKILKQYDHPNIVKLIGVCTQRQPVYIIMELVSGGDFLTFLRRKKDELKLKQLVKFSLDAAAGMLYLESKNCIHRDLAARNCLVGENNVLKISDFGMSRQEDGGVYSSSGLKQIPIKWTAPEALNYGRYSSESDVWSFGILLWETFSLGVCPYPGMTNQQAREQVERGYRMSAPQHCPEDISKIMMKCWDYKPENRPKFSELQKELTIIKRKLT

Epidermal growth factor receptor (Homo sapiens), P00533 [L858R,T790M], sequence (P00533 whole entry T790M/L858R, looked up): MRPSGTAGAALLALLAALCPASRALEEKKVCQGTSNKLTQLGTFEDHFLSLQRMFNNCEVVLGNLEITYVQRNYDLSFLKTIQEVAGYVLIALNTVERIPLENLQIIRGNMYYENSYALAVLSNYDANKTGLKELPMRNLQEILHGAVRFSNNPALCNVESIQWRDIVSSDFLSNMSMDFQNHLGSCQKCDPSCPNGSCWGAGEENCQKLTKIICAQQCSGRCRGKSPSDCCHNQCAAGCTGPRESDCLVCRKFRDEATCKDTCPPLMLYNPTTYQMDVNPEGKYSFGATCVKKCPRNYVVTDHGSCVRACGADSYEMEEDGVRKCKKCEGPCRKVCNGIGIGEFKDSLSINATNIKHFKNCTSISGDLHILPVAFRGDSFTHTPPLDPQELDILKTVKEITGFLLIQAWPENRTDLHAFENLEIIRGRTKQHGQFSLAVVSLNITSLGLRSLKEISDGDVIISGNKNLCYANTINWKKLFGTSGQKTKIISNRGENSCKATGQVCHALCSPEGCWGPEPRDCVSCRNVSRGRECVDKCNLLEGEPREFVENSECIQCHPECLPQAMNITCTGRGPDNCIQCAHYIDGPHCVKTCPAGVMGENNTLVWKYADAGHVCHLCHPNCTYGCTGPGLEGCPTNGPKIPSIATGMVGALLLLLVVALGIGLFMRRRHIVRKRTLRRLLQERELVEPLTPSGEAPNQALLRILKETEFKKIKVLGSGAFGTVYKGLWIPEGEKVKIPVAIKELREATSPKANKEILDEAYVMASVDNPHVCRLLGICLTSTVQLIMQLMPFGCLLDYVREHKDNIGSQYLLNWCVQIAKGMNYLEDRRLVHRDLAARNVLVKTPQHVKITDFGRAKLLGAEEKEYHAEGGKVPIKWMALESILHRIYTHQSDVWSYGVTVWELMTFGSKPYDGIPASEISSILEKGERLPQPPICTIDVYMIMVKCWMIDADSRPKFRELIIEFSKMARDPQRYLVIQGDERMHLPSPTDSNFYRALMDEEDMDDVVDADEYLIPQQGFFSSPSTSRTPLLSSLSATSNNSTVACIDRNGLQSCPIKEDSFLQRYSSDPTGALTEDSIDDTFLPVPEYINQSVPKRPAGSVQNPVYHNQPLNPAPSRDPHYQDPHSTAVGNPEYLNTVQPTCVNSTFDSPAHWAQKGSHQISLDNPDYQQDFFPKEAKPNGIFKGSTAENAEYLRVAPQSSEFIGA

Row | SMILES | inhibition [1] [%] | inhibition [2] [%] | inhibition [3] [%] | inhibition [4] [%] | inhibition [5] [%] | inhibition [6] [%] | inhibition [7] [%] | inhibition [8] [%] | inhibition [9] [%] | inhibition [10] [%] | inhibition [11] [%] | inhibition [12] [%] | inhibition [13] [%] | inhibition [14] [%] | inhibition [15] [%] | inhibition [16] [%] | inhibition [17] [%] | inhibition [18] [%] | inhibition [19] [%] | inhibition [20] [%]
1 | CCc1cccc(NC(=O)Nc2ccc(Oc3ccc4nc(NC(=O)OC)[nH]c4c3)cc2)c1 | 1.6 | 3.59 | 4.31 | 49.4 | 65.7 | 13.9 | 10.1 | 52.3 | 72.3 | 44.5 | 63 | 6.29 | 3.66 | 15.7 | 27.5 | 0.27 | 7 | 9.67 | 15.3 | 3.85
2 | O=C(Nc1n[nH]c2nc(-c3ccco3)c(Br)cc12)C1CC1 | -0.71 | 5.44 | 0.25 | 1.53 | 1.29 | 6.55 | 4.24 | 7.41 | 2.95 | 7.31 | 5.48 | 4.64 | 3.95 | 2.69 | 3.48 | 1.49 | -3.9 | 10.1 | 15.8 | 1.93
3 | Nc1ncnc2occ(-c3ccc(NC(=O)Nc4cc(C(F)(F)F)cc(C(F)(F)F)c4)cc3)c12 | -2.28 | -1.98 | 0.18 | 7.28 | 42 | 6.5 | 14.6 | 8.44 | 44.5 | 22 | 68.2 | 6.66 | 27.9 | 9.24 | 41.4 | -1.28 | -3.43 | 9.75 | 5.89 | 1.71
4 | Cc1cc(O)cc(C)c1/C=C/c1cncc(-c2nn[nH]n2)c1 | 3.37 | 2.15 | 2.05 | 39.5 | 84.4 | 12.4 | 34.8 | 37.4 | 87.6 | 15.1 | 61.5 | -0.26 | 5.69 | 3.89 | 46.2 | 1.86 | 0.56 | 12.1 | 36.7 | 4.18
5 | CCn1c(-c2nonc2N)nc2cnc(Oc3cccc(NC(=O)c4ccc(OCCN5CCOCC5)cc4)c3)cc21 | 2.18 | -0.63 | 3.24 | -2.53 | -2.47 | 3.26 | 4.85 | 7.53 | 7.73 | 5.7 | 6.97 | 6.88 | 5.06 | 3.21 | 3.05 | 4.69 | 2 | 5.15 | 10.4 | 3.9
6 | CCCN1CCC(Oc2cc(Nc3nc(Nc4cccc(F)c4C(N)=O)c4cc[nH]c4n3)c(OC)cc2Cl)CC1 | -0.49 | -2.63 | 2.79 | -1.48 | 0.75 | -0.71 | 2.51 | 3.96 | 9.42 | 5.31 | 13.7 | 1.47 | -1.18 | -0.64 | 0.69 | 0.9 | 1.3 | 0.71 | 0.3 | 3.76
7 | CS(=O)(=O)CCNCc1ccc(-c2ccc3ncnc(Nc4ccc(OCc5ccccc5)c(Cl)c4)c3c2)o1 | 17.8 | -1.01 | 2.45 | -2.92 | -2.31 | -2.51 | 1.66 | 1.26 | 9.95 | 5.36 | 11.5 | -0.46 | 2.9 | 1.93 | 2.4 | 21.5 | 69.5 | 59.8 | 88.1 | 4.02

From ChEMBL document CHEMBL1961873, “Compounds: GSK PKIS; Assays: Nanosyn kinase panel” (2012)
